Results as given in the antibiotic and cytotoxicity screens of Wong et al. (2023).
The campaign covered roughly 39,000 compounds. About 3,300 (8.5%) were called active. What follows is part of a selection rich in actives, with near analogues and random picks from the rest.

The compounds below were run on HepG2 (assay: cytotoxicity call (relative viability < 0.9)). Conditions: 10 µM.

Row | SMILES | cytotoxicity call
1 | C[C@H](CO)N1C[C@H](C)[C@H](CN(C)Cc2ccccn2)Oc2ncc(C#Cc3ccc(F)cc3)cc2C1=O | inactive
2 | CC(C)N1CC=C[C@@]23O[C@@H]4C=CCOC(=O)[C@@H]4[C@H]2C(=O)N(CCCCCO)[C@@H]3C1=O | inactive
3 | COc1ccc(NC(=O)N(C)C[C@@H]2Oc3c(NC(=O)C4CC4)cccc3C(=O)N([C@@H](C)CO)C[C@H]2C)cc1 | inactive
4 | C[C@H]1CN([C@@H](C)CO)C(=O)Cc2cc(NC(=O)C3CCCCC3)ccc2O[C@H]1CN(C)Cc1ccc(Oc2ccccc2)cc1 | active
5 | COc1ccc(NC(=O)Nc2ccc3c(c2)C(=O)N([C@H](C)CO)C[C@H](C)[C@@H](CN(C)Cc2ccncc2)OCCCC[C@@H](C)O3)cc1 | inactive
6 | CS(=O)(=O)N1CCn2cc(Cn3cccn3)nc2C1 | inactive
7 | CC(=O)OC1C(=O)C2(C)C(O)CC3OCC3(OC(C)=O)C2C(OC(=O)c2ccccc2)C2(O)CC(OC(=O)C(O)C(NC(=O)c3ccccc3)c3ccccc3)C(C)=C1C2(C)C (stereo unspecified) | active
8 | C[C@@H]1CN([C@H](C)CO)C(=O)c2cc(NC(=O)Cc3ccccc3)ccc2O[C@@H]1CN(C)Cc1ccc(Cl)c(Cl)c1 | inactive
9 | CS(=O)(=O)N1CCOC[C@@]2(C1)CN(S(=O)(=O)C1CC1)CCO2 | inactive
10 | CC(C)(N)c1cc(C(=O)N[C@@H]2CCc3ccc(Oc4ccnc5c4CCC(=O)N5)cc3C2)cc(C(F)(F)F)c1 | active
11 | Nc1ncccc1O | inactive
12 | C[C@H]1CN([C@@H](C)CO)C(=O)c2cccc(NS(=O)(=O)c3cn(C)cn3)c2O[C@H]1CN(C)C(=O)NC1CCCCC1 | inactive
13 | COc1ccc(NC(=O)N(C)C[C@@H]2OCCCC[C@@H](C)Oc3ccc(NC(=O)C4CCCCC4)cc3C(=O)N([C@@H](C)CO)C[C@H]2C)cc1 | inactive
14 | CC=C(C)C(=O)OC1C(OC(C)=O)C2(CO)C(O)CC3(C)C(=CCC4C5(C)CCC(OC6OC(C(=O)O)C(OC7OC(CO)C(O)C(O)C7O)C(O)C6OC6OC(CO)C(O)C(O)C6O)C(C)(CO)C5CCC43C)C2CC1(C)C (stereo unspecified) | active
15 | C[C@@H]1CN([C@H](C)CO)C(=O)c2cccc(NC(=O)c3ccncc3)c2O[C@@H]1CN(C)S(=O)(=O)c1ccccc1 | inactive
16 | C[C@H](CO)N1C[C@H](C)[C@@H](CN(C)Cc2ccc(C(F)(F)F)cc2)Oc2ccc(NC(=O)Nc3ccc(F)cc3)cc2CC1=O | active
17 | C[C@@H]1CN([C@@H](C)CO)C(=O)c2cc(NC(=O)CCC(F)(F)F)ccc2O[C@@H](C)CCCCO[C@H]1CN(C)S(=O)(=O)c1ccc(F)cc1 | inactive
18 | O=C(O)Cn1nc2ccccc2n1 | inactive
19 | C[C@@H]1CCCCO[C@@H](CN(C)S(C)(=O)=O)[C@@H](C)CN([C@H](C)CO)C(=O)c2cc(NS(C)(=O)=O)ccc2O1 | inactive
20 | C[C@@H]1CN([C@@H](C)CO)S(=O)(=O)c2ccc(-c3cncnc3)cc2O[C@@H]1CN(C)C(=O)Cc1ccncc1 | inactive
21 | C[C@@H]1CN([C@@H](C)CO)C(=O)c2cc(NC(=O)Cc3ccccc3)ccc2O[C@@H](C)CCCCO[C@@H]1CN(C)CC1CCCCC1 | inactive
22 | C[C@@H]1CCCCO[C@H](CN(C)Cc2ccncc2)[C@@H](C)CN([C@@H](C)CO)C(=O)c2cc(NC(=O)CCC(F)(F)F)ccc2O1 | inactive
23 | COc1ccc(S(=O)(=O)N(C)C[C@@H]2Oc3cc(-c4ccccc4OC)ccc3S(=O)(=O)N([C@@H](C)CO)C[C@H]2C)cc1 | inactive
